D3 antag: antagonists of human D3 dopamine receptor. max response, negative = inhibition, %. actives 2.5% (n = 360,000). D3R cells, DiscoveRx beta-arrestin luminescence, antagonist mode; active compounds read low. AID 652054. P35462; in the data active = max response below about -50%; inconclusive = no clear call, values can overlap the other calls
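Cells expressing the human receptor were seeded at 1500 cells/well, incubated overnight at 37 degrees C in 5% CO2, then exposed to library compounds with dopamine controls for 90 minutes at 37 degrees C before luminescent detection.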
DT40 TDP1 no CPT: qHTS for Inhibitors of human tyrosyl-DNA phosphodiesterase 1 (TDP1): qHTS in cells in absence of CPT; DT40 Tdp1-/- hTDP1 cells, no CPT, ATP luminescence, 48 h; Potency, µM (series often up to 46.2 µM), actives largely listed as inhibitors; actives 15% (n = 420,000); note: nearly all actives have a fitted effect of over 55% in size
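Luminescent ATP content (CellTiter-Glo) served as the growth readout. Knockout chicken DT40 cells expressing human TDP1 were exposed to compounds without camptothecin for a minimum 48 hr at 37 °C.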
IL-1B inflam inh: inflammasome signaling inhibition, IL-1 beta readout | THP-1 LPS/ATP IL-1B secretion, AlphaLISA, 16 h; active compounds read low | activity change, % at 57.5 µM | actives 4.7% (n = 360,000); in the data active = activity change below about -50%; inconclusive = mostly about -30% to -49%
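Secreted IL-1B measured by AlphaLISA bead assay after 16 h compound exposure of THP-1 cells; compounds (final up to 57.5 uM) added 1 h before LPS (250 ng/mL) and ATP (1.25 mM) stimulation; lower signal means less secretion.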
D3 ag: activates the human D3 dopamine receptor | P35462 | D3R DiscoveRx beta-arrestin cells, luminescence, 90 min | max activation, % | actives 0.58% (n = 410,000); in the data active = max activation above about 30%
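Agonist mode: compounds and dopamine controls were applied to plated cells for 90 min at 37 degrees C after an overnight attachment at 1500 cells/well. Luminescent read-out followed 30 - 60 minutes at room temperature with DiscoveRx detection reagent.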
ClpP mod: qHTS Assay for Activators of ClpP. ATP-dependent Clp protease proteolytic subunit (Bacillus subtilis (strain 168)), P80244. purified B. subtilis ClpP, FRET peptide cleavage, 20 min. Potency, µM (doses to about 57.5 µM). actives 1.9% (n = 340,000). AID 651965, 2013; active = well fitted falling curve with a large enough effect; inconclusive = small, poorly fitted or top-dose-only effect; inactive = no such curve, though single readings can be large or run the other way; note: the source files actives as falling curves though it sought activators and does not explain the sign; nearly all actives have a fitted effect of over 65% in size
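FRET quenching reversal measured ClpP activation: 10 microg/mL B. subtilis ClpP at pH 8 with the FRET-FV decapeptide, read at 430 nm after 320 nm excitation. The 20-min minus 0-min signal was scaled between DMSO/no-enzyme wells and ADEP (5.8 microM final).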
DT40 TDP1 CPT: DT40-hTDP1 cell growth loss with CPT. chicken DT40 Tdp1-/-;hTDP1 cells + 20 nM CPT, ATP luminescence, 48 h. Potency, µM (highest dose often 46.2 µM), hits mostly inhibitors. actives 12% (n = 420,000); note: nearly all actives have a fitted effect of over 55% in size
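Cell growth measured by CellTiter-Glo luminescence after a minimum 48 h, 37 C compound exposure with 20 nM CPT in Tdp1-knockout DT40 cells stably expressing hTDP1, seeded 400/well; qHTS titration format.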
Each line names hits and unclear results; the compound was inactive in the other large screens; ! = not confirmed by another sample. Rows were chosen to be rich in hits. Some 21% of all compounds tested hit in one or more screens of this group. Unless noted, calls come from the whole dose curve; as a rule, active = well fitted inhibition curve with a large enough effect; inconclusive = small, poorly fitted or top-dose-only effect; inactive = flat fitted curve, though single readings scatter.

COc1ccc(C(CNC(=O)c2cccc(NS(=O)(=O)c3ccc(C)c(F)c3)c2)N2CCOCC2)cc1 (centres undefined)	DT40 TDP1 no CPT inconclusive, IL-1B inflam inh inconclusive, DT40 TDP1 CPT inconclusive (no result: ClpP mod)
Cc1ccc(S(=O)(=O)c2[nH]c(-c3ccccc3)nc2SCCC(=O)O)cc1	none (no result: D3 antag, IL-1B inflam inh)
CCC(C)(C)NC(=O)C1CCCN(S(=O)(=O)c2ccc3c(c2)CC(C)N3C(=O)C2CC2)C1 (centres undefined)	DT40 TDP1 CPT inconclusive
O=C(O)Cn1nc(-c2ccccc2)oc1=O	none
O=C1CC2(CCCCC2)Oc2ccc(Cl)cc21	none
COc1ccc(C2=NN(C(=O)c3ccc(Cl)c([N+](=O)[O-])c3)C(c3ccccc3)C2)cc1 (centres undefined)	DT40 TDP1 no CPT inconclusive, DT40 TDP1 CPT inconclusive
COc1nnc(-c2ccc(N3CCOCC3)c(NC(=O)c3ccco3)c2)c2ccccc12	DT40 TDP1 no CPT 26µM, DT40 TDP1 CPT inconclusive
O=c1[nH]c(Cc2ccccn2)nc2scc(-c3ccc(Cl)cc3)c12	DT40 TDP1 CPT inconclusive (no result: ClpP mod)
CCOc1ccc(CCNC(=O)CS(=O)Cc2nc(-c3ccc(C)cc3)oc2C)cc1OCC (centres undefined)	DT40 TDP1 no CPT inconclusive, DT40 TDP1 CPT 16µM!
COc1ccc(-c2nc(SCC(=O)NC3CCCC3)c(-c3ccccc3)[nH]2)cc1OC	DT40 TDP1 no CPT inconclusive, DT40 TDP1 CPT inconclusive (no result: D3 antag, IL-1B inflam inh)
COc1ccc(CC(=O)NC(C)c2nnc(SCC(=O)c3ccc(Br)cc3)n2C)cc1 (centres undefined)	D3 antag -56, DT40 TDP1 no CPT inconclusive
CC(=O)c1c(C)[nH]c(C(=O)CSc2ncnc3sc(-c4ccccc4)cc23)c1C	DT40 TDP1 no CPT inconclusive, DT40 TDP1 CPT 9.2µM
CCCOc1ccccc1OCC(=O)N1CCN(S(=O)(=O)c2ccc(Cl)cc2)CC1	none
O=C1NC(=O)/C(=C/c2ccc(-c3cccc([N+](=O)[O-])c3)o2)S1	DT40 TDP1 no CPT inconclusive, DT40 TDP1 CPT 16.4µM
O=S(=O)(c1ccc(Cl)cc1)N1CCC2(CC1)OCCN2S(=O)(=O)c1cccs1	DT40 TDP1 no CPT 18µM, DT40 TDP1 CPT inconclusive
COc1ccc2oc(C(=O)N3CCCc4ccccc43)c(C)c2c1	DT40 TDP1 no CPT inconclusive, DT40 TDP1 CPT inconclusive
OC1C=CSc2nc3ccccc3n21 (centres undefined)	DT40 TDP1 no CPT 14.6µM, IL-1B inflam inh inconclusive, ClpP mod inconclusive, DT40 TDP1 CPT 13µM
COc1ccc(Cl)cc1NC(=O)COC(=O)CCNS(=O)(=O)c1cccs1	none
N#C/C(=C\c1cccc(Br)c1)C(=O)N1CCCCC1	DT40 TDP1 no CPT 12µM, IL-1B inflam inh inconclusive, DT40 TDP1 CPT 13µM (no result: ClpP mod)
COc1cccc(-c2cc3nc(C)c(C)c(N4CCN(C(=O)c5ccoc5)CC4)n3n2)c1	DT40 TDP1 no CPT 8.2µM, DT40 TDP1 CPT 13µM
Cc1cc(C)nc(SCC(=O)Nc2ccc(S(=O)(=O)Nc3ncccn3)cc2)n1	D3 ag 34 (no result: ClpP mod)
Cc1nn(CCC(=O)NNC(=S)Nc2ccc(F)cc2)c(C)c1Br	D3 antag inconclusive, DT40 TDP1 no CPT inconclusive, DT40 TDP1 CPT inconclusive
COc1ncnc2c1ncn2CCCN1CCN(c2ncccn2)CC1	none
Cc1ccc(NC(=O)c2cccs2)cc1S(=O)(=O)Nc1cccc(Cl)c1	DT40 TDP1 no CPT inconclusive, IL-1B inflam inh -131.0
CCc1ccc(Cn2nnc(C(=O)Nc3cccc(C)c3)c2N)cc1	D3 antag inconclusive
CN(C)c1ccc(/C=N/NC(=O)CCCO)cc1	none (no result: ClpP mod)
COCC(C)(C)COS(N)(=O)=O	none
COc1ccc(-c2[nH]c(-c3ccc(Cl)cc3)nc2SCC(=O)NCC2CCCO2)cc1 (centres undefined)	DT40 TDP1 no CPT 7.3µM, ClpP mod 25µM, DT40 TDP1 CPT 10µM (no result: D3 antag, IL-1B inflam inh)
COc1ccc(N(C)S(=O)(=O)c2ccc3c(c2)CCN3C(=O)C2CC2)c(OC)c1	DT40 TDP1 no CPT 18.4µM, DT40 TDP1 CPT 16.4µM
CCc1cccc(C)c1NC(=S)NCc1ccc2c(c1)cc(C)n2C	DT40 TDP1 no CPT 16µM, DT40 TDP1 CPT 21µM
COc1cccc(-c2nc(CS(=O)CC(=O)NCCc3ccc(C)cc3)c(C)o2)c1 (centres undefined)	none
CC1CCN(c2nc3ccc(C(=O)NCc4ccc(Cl)cc4)cc3s2)CC1	DT40 TDP1 no CPT inconclusive, DT40 TDP1 CPT inconclusive (no result: D3 antag, IL-1B inflam inh)
Cc1cc(C)n(-c2nc3ccccc3nc2N2CCN(c3cccc(C)c3C)CC2)n1	none (no result: D3 antag, IL-1B inflam inh)
CC(OC(=O)c1ccc(Cl)c([N+](=O)[O-])c1)C(=O)N1CCN(Cc2ccccc2)CC1 (centres undefined)	DT40 TDP1 no CPT inconclusive, IL-1B inflam inh -96, DT40 TDP1 CPT inconclusive
COc1ccc(NS(=O)(=O)c2cc(NC(=O)c3ccccn3)ccc2OC)cc1Br	D3 antag -51, IL-1B inflam inh -56, DT40 TDP1 CPT inconclusive
COc1ccc(C=CC(=O)c2ccc3cc(OC)c(OC)cc3c2)cc1OC	DT40 TDP1 no CPT 5.8µM, IL-1B inflam inh -97.6, DT40 TDP1 CPT inconclusive
CCOc1ccccc1CNc1nc2ccccc2n1C	DT40 TDP1 no CPT inconclusive
CCOC(=O)C1CCN(C(=O)Nc2ccc3nccnc3c2)CC1	ClpP mod 32µM
Cc1cccc(N(CC(=O)NCCSCc2ccccc2)S(C)(=O)=O)c1C	none (no result: ClpP mod)
Cc1scc(C(=O)NNC(=S)NC(C)c2ccccc2)c1C (centres undefined)	DT40 TDP1 no CPT 21µM, DT40 TDP1 CPT 16µM

Screens from PubChem BioAssay.
